Assay results as given in PubChem BioAssay AID2071 (Sanford-Burnham Center for Chemical Genomics, 2009).
Hit rate of the full screen: of about 280,000 compounds, about 1,700 (0.61%) were called active. This is one part of a sample in which actives are shown more often than they occur. Cut-off read from the data, not from the text of the source: active = inhibition mostly above about 24% (no sharp cut-off); inactive = mostly below about 32%.

Assay: NALP1 inflammasome inhibitors in reconstituted yeast, colorimetric, S. cerevisiae, triplicate retest (AID 2071)
Conditions: S. cerevisiae NALP1/ASC/caspase-1 growth, X-gal OD620, 72 h, stronger effect = higher value

SMILES: COC(=O)c1ccc2c(C(C)(C)O)c(C(C)(C)O)[nH]c2c1
- inhibition (at 10 µM unless noted): 2.7% (inactive)

SMILES: O=C(Nc1cccc(Cl)c1Cl)c1ccccc1NC(=O)C1CC=CCC1C(=O)O (stereo not drawn)
- inhibition (at 10 µM unless noted): 11% (inactive)

SMILES: CCCN1C2CCCC1CC(NC(=O)NC13CC4CC(CC(C4)C1)C3)C2 (stereo not drawn)
- inhibition (at 10 µM unless noted): 13.5% (inactive)

SMILES: COc1cccc(C(C(=O)NC2CCCC2)N(C(=O)c2ccco2)c2cccc(C(C)=O)c2)c1OC (stereo not drawn)
- inhibition (at 10 µM unless noted): 24.9% (inactive)

SMILES: CCCn1c(CCNc2nc(-c3ccc(OC)cc3)cs2)nc2ccccc21
- inhibition (at 10 µM unless noted): -2.4% (inactive)

SMILES: O=C(Cc1ccc(F)cc1)NC1CCCC1
- inhibition (at 10 µM unless noted): 9.3% (inactive)

SMILES: O=C(CSc1ncnc2c1oc1ccccc12)NC1CCCC1
- inhibition (at 10 µM unless noted): 15.8% (inactive)

SMILES: O=C(CSc1ncnc2c1nnn2Cc1ccc(F)cc1)NC1CCCC1
- inhibition (at 10 µM unless noted): 23.4% (active)

SMILES: COc1ccc(-c2cc(C(=O)N(C)Cc3ccc(OC)c(OC)c3OC)c3ccccc3n2)cc1OC
- inhibition (at 10 µM unless noted): 19% (inactive)

SMILES: Cc1nnc(NC2=NCCCCC2)o1
- inhibition (at 10 µM unless noted): 37.9% (active)

SMILES: Cn1cccc1C(=O)N1CCc2ccccc2C1
- inhibition (at 10 µM unless noted): 19.1% (inactive)

SMILES: CCC(C)c1ccc(NC(=S)N2CCCC2)cc1 (stereo not drawn)
- inhibition (at 10 µM unless noted): -2.6% (inactive)

SMILES: COc1ccc(C(=O)/C=C/c2ccc(-c3ccccc3)cc2)cc1CSCC(=O)O
- inhibition (at 10 µM unless noted): 3% (inactive)

SMILES: COC(=O)c1ccc(COc2ccc(/C=C/C(=O)c3ccc(OC)c(CSCC(=O)O)c3)cc2OC)cc1
- inhibition (at 10 µM unless noted): 34.2% (active)

SMILES: COc1cc(/C=N/O)ccc1OCc1ccc([N+](=O)[O-])cc1
- inhibition (at 10 µM unless noted): 12.2% (inactive)

SMILES: CC(=O)Nc1ccc(N2C(=O)CC(Sc3nccc(C)n3)C2=O)cc1 (stereo not drawn)
- inhibition (at 10 µM unless noted): -0.3% (inactive)

SMILES: Cn1c(NC(=O)c2ccccc2)nc2ccccc21
- inhibition (at 10 µM unless noted): 7.4% (inactive)

SMILES: CCc1ccc(S(=O)(=O)N/N=C\c2ccc([N+](=O)[O-])o2)cc1
- inhibition (at 10 µM unless noted): 9.4% (inactive)

SMILES: Cc1cc2ccccn2c1C(=O)c1cccc(F)c1
- inhibition (at 10 µM unless noted): 17.6% (inactive)

SMILES: Cc1ccc(C(C[N+](=O)[O-])c2c(C)cc3ccccn23)cc1 (stereo not drawn)
- inhibition (at 10 µM unless noted): 98.9% (active)

SMILES: CCC1=Nc2cc(C(=O)NCCCN3CCOCC3)ccc2Sc2ccc(Br)cc21
- inhibition (at 10 µM unless noted): 7.2% (inactive)

SMILES: CCc1ccc(CN(C)C(=O)C2CCC(=O)N(Cc3cccc(OC)c3)C2)nc1 (stereo not drawn)
- inhibition (at 10 µM unless noted): 9.6% (inactive)

SMILES: Cc1oc2cc3oc(=O)ccc3cc2c1C
- inhibition (at 10 µM unless noted): 8.6% (inactive)

SMILES: CN(C)CCCN(C(=O)COc1ccccc1)c1nc2c(Cl)cccc2s1
- inhibition (at 10 µM unless noted): 3.9% (inactive)

SMILES: Cc1cccc2sc(N(CCCN(C)C)C(=O)CCS(=O)(=O)c3ccccc3)nc12
- inhibition (at 10 µM): 78.1% (active)
- inhibition (triplicate retest, at 20 µM): 99.3%

SMILES: COc1cccc2sc(N(CCCN(C)C)C(=O)CCS(=O)(=O)c3ccccc3)nc12
- inhibition (at 10 µM unless noted): 14.3% (inactive)

SMILES: CC(C)CCNC(=O)c1ccc2c(Cl)c3c(nc2c1)CCC3
- inhibition (at 10 µM unless noted): 16.8% (inactive)
